From PubChem BioAssay come the findings set out here.

The experiment has as its system Inhibin beta A chain (activin A). Put plainly: small molecules binding activin A – biochemical, small-molecule microarray, 635 nm fluorescence scan, primary screen (AID 1107).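 Also: mouse activin A protein probed at 4.33 µg/mL on printed slides; score merges bound-protein fluorescence near 667 nm with spot signal-to-noise.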 To be noted: INHBA, higher = more signal.
With `CCOC(=O)C[C@H]1[C@H](OC(=O)c2cc3ccccc3oc2=O)[C@@H](NC(=O)c2ccc3ccccc3n2)c2cc(OCCCO)ccc2N1C(=O)c1ccc2ccccc2n1`, the composite z-score turned out to be 0.626.
For the compound `CN1C(=O)C2C=CC(C(O)C3CCCCC3)N(N(c3ccccc3)c3ccccc3)C2C1=O` (stereo unspecified), the composite z-score amounted to 1.48.
In turn, `COc1ccccc1CN1C(=O)c2ccccc2[C@@H](C(=O)NCC(C)C)[C@@H]1c1ccc(CO)cc1` displayed a composite z-score of 0.002.
Compound `COC(=O)[C@@]1(Cc2ccccc2)[C@H]2c3cc(C(=O)N(C)C)n(Cc4ccc(O)c(OC)c4)c3C[C@H]2CN1C(=O)c1ccccc1` registered a composite z-score of 0.637.
Regarding `CCOC(=O)C[C@H]1[C@H](OC(=O)c2ccccc2-c2ccccc2)[C@@H](NC(=O)c2ccccc2)c2cc(OCCCO)ccc2N1C(=O)Cc1ccc(OC)cc1`, the composite z-score was determined as 0.264.
As for `CCC[C@@H]1C[C@@]1(CCC)[C@@H](NC(=O)c1ccco1)c1ccc(Cl)cc1`, the figure is 0.447; as for `CN(C)CCCN1C(=O)[C@@]2(Cc3ccccc31)c1ccccc1C(=O)N(Cc1ccccc1)[C@H]2c1ccc(CO)cc1`, 0.799.
The value for `O=C(NCc1ccccc1)[C@]1(Cc2ccccc2)N=C(c2ccc(OCCCO)cc2)O[C@@H]1c1ccccc1` was 0.672.
As for `O=C1c2ccccc2[C@](Cc2ccccc2I)(C(=O)NC2CC2)[C@H](c2ccc(CO)cc2)N1Cc1ccccc1Cl`, the figure is 1.02; as for `C=C(C(=O)CC[C@H](OC(=O)c1cccnc1)c1ccc(OCCO)cc1)C(C)C`, 0.958; as for `COCCOC(=O)N1C(=O)[C@@]2(c3cc(C#CCCO)ccc31)[C@H](C(=O)N1CCc3cc(OC)c(OC)cc3C1)[C@H]1C(=O)O[C@H](c3ccccc3)[C@H](c3ccccc3)N1[C@@H]2c1ccc(OCCO)cc1`, 0.0945.
The compound `C[N+](C)(C)CCCC[C@@H]1NC(=O)[C@H]2C[C@@H](C(=O)NCCCCCCN)[C@@H](c3cccc(OCCO)c3)N2C1=O` yielded a composite z-score of 1.63.
As for `COC(=O)C(CC#Cc1ccc2c(c1)[C@]1(C(=O)N2)[C@H](c2ccc(O)cc2)N2[C@H](c3ccccc3)[C@H](c3ccccc3)OC(=O)[C@H]2[C@@H]1C(N)=O)C(=O)OC`, the figure is -0.611; as for `CN(C)C(=O)[C@@]1(CCC(=O)OC(C)(C)C)N=C(c2ccc(OCCCO)cc2)O[C@H]1c1ccccc1N=[N+]=[N-]`, 0.707; as for `CCOC(=O)C[C@H]1[C@H](OC(=O)Cc2ccc3c(c2)OCO3)[C@@H](NC(=O)c2ccccc2)c2cc(OCCCO)ccc2N1C(=O)c1ccc2ccccc2n1`, 0.318.
The value for `O=[N+]([O-])c1ccc(C[n+]2ccc(-c3ccc(CO)cc3)cc2)o1` was 1.86; that for `NC(=O)[C@H]1[C@@H]2C(=O)O[C@@H](c3ccccc3)[C@@H](c3ccccc3)N2[C@@H](c2ccc(O)cc2)[C@]12C(=O)Nc1ccc(C#CC3(O)CCCCCC3)cc12` was 0.593; that for `CN(C)C(=O)[C@@]1(Cc2ccccc2N=[N+]=[N-])N=C(c2ccc(OCCCO)cc2)O[C@H]1c1ccccc1N=[N+]=[N-]` was 1.28.
In turn, `NC(=O)NCC#Cc1ccc2c(c1)[C@]1(C(=O)N2)[C@H](c2ccc(O)cc2)N2[C@H](c3ccccc3)[C@H](c3ccccc3)OC(=O)[C@H]2[C@@H]1C(N)=O` returned a composite z-score of 0.286.
As for `NC(=O)NCC#Cc1ccc2c(c1)[C@]1(C(=O)N2)[C@H](c2ccc(OCCO)cc2)N2[C@H](c3ccccc3)[C@H](c3ccccc3)OC(=O)[C@H]2[C@@H]1C(=O)N1CCN(c2ncccn2)CC1`, the figure is 1.29; as for `O=C1N(Cc2ccccc2)c2ccccc2[C@H]2OC(c3ccc(OCCCO)cc3)=N[C@@]12CCS(=O)(=O)c1ccccc1`, 0.808.
The value for `COCC(=C=CC[C@@H](O)c1ccccc1OCCO)C[C@@H](O)c1ccccn1` was 0.639.
As for `COc1ccc(C#Cc2ccc3c(c2)[C@]2(C(=O)N3)[C@H](c3ccc(OCCO)cc3)N3[C@H](c4ccccc4)[C@H](c4ccccc4)OC(=O)[C@H]3[C@@H]2C(=O)N2CCN(c3ncccn3)CC2)cc1`, the figure is 0.433.
`COc1ccc(C(=O)Nc2ccc3c(c2)[C@]2(O[C@@H](CCO)[C@H]([Si](C)(C)c4ccc(OC)cc4)[C@H]2C)C(=O)N3Cc2ccccc2)cc1`: the composite z-score is 1.11.
As for `CC(C)C[C@@H]1NC(=O)[C@@]23C(=O)N[C@@H](Cc4ccccc4)C2[C@H](C)[C@@]2(C)O[C@H]2C3/C=C/C/C=C\CNC(=O)[C@@H]2CCCN2C1=O` (stereo partly specified), the figure is 1.42; as for `Cc1cc(C)c(C(O)C2C=CC3C(=O)N(c4ccccc4)C(=O)C3N2Nc2ccc([N+](=O)[O-])cc2)c(C)c1` (stereo unspecified), 0.471; as for `CC[C@@H]1[C@@H]2C3C(=O)N(CC)C(=O)C3CC(=O)[C@@H]2[C@H](c2ccc(C)cc2)N1S(=O)(=O)c1ccc(C)cc1` (stereo partly specified), 0.241.
For the compound `C=CCNC(=O)[C@@H]1[C@H]2C(=O)O[C@H](c3ccccc3)[C@H](c3ccccc3)N2[C@H](c2ccc(O)cc2)[C@@]12C(=O)Nc1ccc(C#CCCO)cc12`, the composite z-score is -0.348.
As for `O=C1NC(=O)C2C1C=CC(C(O)c1ccc(-c3ccccc3)s1)N2Nc1ccccn1` (stereo unspecified), the figure is 1.18.
The value for `OCCCC1=CC(c2cccs2)N(Cc2cccc(OC(F)(F)F)c2)CC1` (stereo unspecified) was 0.756; that for `O=C1OCC=C[C@H]2OC34C=CCN(CCN5CCOCC5)C(=O)[C@H]3N(CCCCCO)C(=O)[C@@H]4[C@@H]12` (stereo partly specified) was 0.77; that for `CCCN1C(=O)[C@@]2(Cc3ccccc3)N=C(c3ccc(OCCCO)cc3)O[C@H]2c2ccccc21` was 1.14.
The compound `C[N+](C)(C)CCCC[C@@H]1NC(=O)[C@@H]2C[C@H](C(=O)O)[C@H](c3cccc(OCCO)c3)N2C1=O` yielded a composite z-score of 0.146.
As for `C/C=C/[C@@H](CCn1cc([C@H](O)c2ccccc2)nn1)[Si](C)(C)c1ccc(OC)cc1`, the figure is 0.0838; as for `CCN(CC)c1ccc(N2CC=CC34O[C@@H]5/C=C\CCCOC(=O)C5[C@H]3C(=O)N(CCCCCCO)[C@@H]4C2=O)cc1` (stereo partly specified), 0.751.
As for `COC(=O)[C@@]1(Cc2ccc(OC)cc2)[C@H]2c3cc(C(=O)N4CCCC4)n(CCF)c3C[C@H]2CN1C(=O)c1ccccc1`, the figure is 0.823.
